Data reported in PubChem BioAssay AID602243 (Broad Institute, 2012).
Some of the results follow. The source made the active and inactive calls. How the calls were made is not given here.

experiment: V. cholerae lux activation without autoinducers – BH1578 luxS cqsA deficient, cherry-pick, plate reader, dose response (AID 602243); details: V. cholerae BH1578 lux reporter, luminescence, 6 h; series mostly up to 50 µM

| Compound | outcome |
| --- | --- |
| NNC(=O)c1nnn(-c2nonc2N)c1CN1CCCC1 | inactive |
| CCOc1ccc(CCNC(=O)C2CCN(c3ccc(N4CCOCC4)nn3)CC2)cc1OCC | inactive |
| COc1ccc(CNc2nnnn2C)cc1 | inactive |
| CC(C)CNC(=O)COC(=O)/C=C/c1ccco1 | inactive |
| CC(C)CC(=O)N1CCN(Cc2ccccc2Br)CC1 | inactive |
| CC1CN(C(=O)COC(=O)c2cccc(NS(=O)(=O)c3ccccc3)c2)CC(C)O1 (centres undefined) | inactive |
| CCN(CC)c1nc(-c2ccccc2)cc(C(F)(F)F)c1C#N | inactive |
| Cc1cccc(C(=O)OCC(=O)NCC(C)C)c1O | inactive |
| COc1ccc(Cl)cc1NC(=O)COC(=O)c1ccc(Br)o1 | inactive |
| CCc1cccc(C)c1N(C(=O)Cn1c(CO)nc2ccccc21)C(C)COC (centres undefined) | inactive |
| O=C(Nc1ccc2oc(-c3ccc4ccccc4c3)nc2c1)c1cccs1 | inactive |
| CCC(C)(C)n1nnnc1CN1CCN(c2nc3ccc(C)cc3cc2C#N)CC1 | inactive |
| COc1ccc(N(CC(=O)NC2CCCCC2)C(=O)CNC(=O)c2ccco2)c(OC)c1 | inactive |
| COCCn1nnnc1CN1CCC(NC(=O)Nc2cccc(OC)c2)CC1 | inactive |
| NC(=O)c1nsc(C(=O)N(CC(=O)NCc2ccc(F)cc2)Cc2ccco2)c1N | inactive |
| COc1ccc2[nH]c(=O)c(CNc3ccc(C)c(C)c3)cc2c1 | inactive |
| CCCn1nnnc1NCc1ccc(CC)cc1 | inactive |
| O=C(Cc1ccc2c(c1)CCCC2)Nc1ccccc1Cl | inactive |
| COc1ccccc1CCNC(=O)C(=O)NCCC1CCCCN1S(=O)(=O)c1cccs1 (centres undefined) | inactive |
